Consider 25 compounds from ChEMBL document CHEMBL4296182, “CO-ADD screening of NIH NCI Diversity Set V”.

One assay relates to Staphylococcus aureus. Nature of the assay: Antibacterial activity against Staphylococcus aureus MRSA ATCC 43300 (CO-ADD:GP_020); MIC in CAMBH media using NBS plates, by Resazurin F(560/590). It counts as functional. Conditions: Concentration 20 uM, ASSAY_TEST Inhibition of Bacterial Growth, detection method Resazurin, Fluorescence (ex560/em590), MEDIA CAMHB, plate type 384well, CORNING #3640, time 18 hr.

For another assay, the system named is Acinetobacter baumannii. Kind of assay: Antibacterial activity against Acinetobacter baumannii ATCC 19606 (CO-ADD:GN_034); MIC in CAMBH media using NBS plates, by Resazurin F(560/590). The format is functional. The note with it: Concentration 20 uM, ASSAY_TEST Inhibition of Bacterial Growth, detection method Resazurin, Fluorescence (ex560/em590), MEDIA CAMHB, plate type 384well, CORNING #3640, time 18 hr.

The next assay deals with Klebsiella pneumoniae. Conditions: Concentration 20 uM, ASSAY_TEST Inhibition of Bacterial Growth, detection method Absorption (OD600), MEDIA CAMHB, plate type 384well, NBS, CORNING #3640, time 18 hr.
The subject of the next assay is Cryptococcus neoformans. Conditions: Concentration 20 uM, ASSAY_TEST Inhibition of Fungal Growth, detection method Resazurin, Absorption (OD600-OD570), plate type 384well, NBS, CORNING #3640.
The next assay has as its system Escherichia coli. Nature of the assay: Antibacterial activity against Escherichia coli ATCC 25922 (CO-ADD:GN_001); MIC in CAMBH media using NBS plates, by Resazurin F(560/590). The format is functional. The note with it: Concentration 20 uM, ASSAY_TEST Inhibition of Bacterial Growth, detection method Resazurin, Fluorescence (ex560/em590), MEDIA CAMHB, plate type 384well, CORNING #3640, time 18 hr.

The test system of a further assay is Candida albicans. The note with it: 20 µM.

Where “and” joins values, the source holds several entries; their conditions need not be identical. Equal entries are not always repeated. For some of these results: Results with a measured potency or affinity are listed apart.

Take `OC(COc1cccc2ccccc12)CN1CCN(c2ccc(Cl)cc2)CC1` (stereo not drawn): the Inhibition is 7.27% and -7.63% in the assay with Staphylococcus aureus (18 h, 20 µM); 6.27% and 10.91% in the assay with Acinetobacter baumannii (18 h, 20 µM); 26.3% and 15.3% in the assay on Klebsiella pneumoniae (20 µM); -9.84% and -9.74% in the assay on Cryptococcus neoformans (20 µM).

`CCOC(=O)Cc1cc(=O)[nH]n(-c2ccccc2)c1=O`: the Inhibition with Staphylococcus aureus is 5.46%; in the assay on Acinetobacter baumannii, 4.69%; in the assay with Escherichia coli it was 13.24%; in the assay on Klebsiella pneumoniae it was 12.15%; in the assay on Candida albicans, 4.43%; with Cryptococcus neoformans it was -10.57%.

`CC1=CC(C)(C)Nc2ccc(Cc3ccc4c(c3)C(C)=CC(C)(C)N4)cc21`: the Inhibition with Staphylococcus aureus was 2.44%; with Acinetobacter baumannii it was 4.53%; with Escherichia coli it was -20.49%; in the assay on Klebsiella pneumoniae, -0.68%; with Candida albicans, 14.9%; in the assay with Cryptococcus neoformans it was 28.4%.

Turning to `CCOC(=O)C(=O)Cc1cccnn1`, the Inhibition is 12.36% in the assay on Staphylococcus aureus; -7.97% in the assay with Acinetobacter baumannii; 16.74% in the assay on Escherichia coli; 15.16% in the assay with Klebsiella pneumoniae; 9.85% in the assay with Candida albicans; -1.54% in the assay with Cryptococcus neoformans.

On to `CC1=CC(C)(C(Cl)(Cl)Cl)C(C)=C/C1=N/O` (stereo not drawn), for which the Inhibition in the assay on Staphylococcus aureus is 1.65%; in the assay with Acinetobacter baumannii, -20.29%; in the assay on Escherichia coli, 8.83%; with Klebsiella pneumoniae, 12.76%; with Candida albicans, 4.85%; in the assay on Cryptococcus neoformans it was -11.97%.

With `CCCCSc1nc(O)cc(C(=O)O)n1`, the Inhibition was 3.28% with Staphylococcus aureus; -12.23% in the assay on Acinetobacter baumannii; 5.2% in the assay on Escherichia coli; 7.02% with Klebsiella pneumoniae; 2.48% with Candida albicans; -8.23% with Cryptococcus neoformans.

With `CCCNC(=O)Nc1ccc(C)cc1C`, the Inhibition is 1.69% in the assay on Staphylococcus aureus; 10.44% with Acinetobacter baumannii; -6.23% in the assay on Escherichia coli; 17.61% in the assay with Klebsiella pneumoniae; 5.41% in the assay on Candida albicans; -2.02% in the assay on Cryptococcus neoformans.

For the compound `Cc1nc(N)nc(Nc2ccc(C#N)cc2)c1Br`, the Inhibition in the assay on Staphylococcus aureus is 13.25%; with Acinetobacter baumannii it was -2.28%; in the assay on Escherichia coli it was 22.67%; in the assay with Klebsiella pneumoniae, 5.37%; in the assay with Candida albicans it was 0.12%; with Cryptococcus neoformans, -9.52%.

With `CCCCCCCCCCCCC(NC(C)=O)(C(=O)OCC)C(=O)OCC`, the Inhibition with Staphylococcus aureus is 14.33%; with Acinetobacter baumannii, 7.7%; with Escherichia coli it was 5.2%; in the assay on Klebsiella pneumoniae, 18.57%; in the assay on Candida albicans, 7.18%; with Cryptococcus neoformans it was -2.7%.

Take `O=C1C2C3C=CC(O3)C2C(=O)N1Nc1ccccc1` (stereo not drawn): the Inhibition is -4% in the assay on Staphylococcus aureus; 10.94% in the assay with Acinetobacter baumannii; -0.67% in the assay with Escherichia coli; 8.39% in the assay with Klebsiella pneumoniae; 1.05% in the assay on Candida albicans; -2.5% with Cryptococcus neoformans.

Regarding `C[C@]12CC[C@@H]3c4ccc(OCC(=O)O)cc4CC[C@H]3[C@@H]1CCC2=O`, the Inhibition in the assay on Staphylococcus aureus is 9.17%; with Acinetobacter baumannii, -16.81%; in the assay on Escherichia coli it was 9.71%; with Klebsiella pneumoniae, 8.63%; in the assay with Candida albicans, 3.7%; in the assay with Cryptococcus neoformans it was -16.24%.

Consider `Nc1ncnc2c1ncn2C1C=C(CO)C(O)C1O` (stereo not drawn), for which the Inhibition in the assay on Staphylococcus aureus was 4.94%; in the assay with Acinetobacter baumannii it was -16.45%; in the assay on Escherichia coli, 9.33%; in the assay on Klebsiella pneumoniae, 9.87%; with Candida albicans, 1.07%; in the assay on Cryptococcus neoformans it was -6.12%.

Take `CSc1ccc2c(c1)C(N1CCN(C)CC1)Cc1ccccc1S2.O=C(O)/C=C\C(=O)O` (stereo not drawn): the Inhibition was -0.23% with Staphylococcus aureus; -8.02% in the assay on Acinetobacter baumannii; 11.6% in the assay with Escherichia coli; 5.53% in the assay with Klebsiella pneumoniae; 2.59% in the assay on Candida albicans; -7.96% in the assay on Cryptococcus neoformans.

As to `Cn1cnc([N+](=O)[O-])c1Sc1nc[nH]n1`, the Inhibition was 12.64% in the assay with Staphylococcus aureus; 10.96% in the assay with Acinetobacter baumannii; 6.64% in the assay with Escherichia coli; 17.02% with Klebsiella pneumoniae; 2.6% with Candida albicans; -9.11% with Cryptococcus neoformans.

For the compound `CN(C)C(=O)OCC1COc2ccccc2O1` (stereo not drawn), the Inhibition is 14.89% in the assay with Staphylococcus aureus; -13.85% in the assay on Acinetobacter baumannii; 7.79% with Escherichia coli; 12.42% in the assay with Klebsiella pneumoniae; -0.21% in the assay on Candida albicans; -9.62% in the assay on Cryptococcus neoformans.

For `Cc1cc(=O)[nH]/c(=N/N=C2/CCCCC2C)[nH]1` (stereo not drawn), the Inhibition was 22.54% in the assay with Staphylococcus aureus; -10.76% in the assay with Acinetobacter baumannii; 10% in the assay with Escherichia coli; 5.45% with Klebsiella pneumoniae; -3.38% with Candida albicans; -9.25% in the assay with Cryptococcus neoformans.

On to `COC(=O)C1(C)Cc2cc(OC(C)=O)c(OC(C)=O)cc2N1` (stereo not drawn), for which the Inhibition in the assay on Staphylococcus aureus was 12.77%; in the assay on Acinetobacter baumannii it was 0.02%; with Escherichia coli it was 8.98%; in the assay with Klebsiella pneumoniae, 5.52%; in the assay on Candida albicans, -3.71%; in the assay on Cryptococcus neoformans, -8.65%.

As for `C=CCOc1ccnc(-c2ccccc2)n1`, the Inhibition in the assay with Staphylococcus aureus is -3.88%; with Acinetobacter baumannii it was -11.54%; with Escherichia coli it was 5%; with Klebsiella pneumoniae it was 9.63%; in the assay with Candida albicans, 1.14%; in the assay on Cryptococcus neoformans, -7.2%.

`Cc1cccc(Nc2sc(C(=O)c3cc4cc(Cl)ccc4o3)c(N)c2C#N)c1`: the Inhibition with Staphylococcus aureus is 1.46%; with Acinetobacter baumannii, -13.03%; in the assay on Escherichia coli it was 6.28%; in the assay with Klebsiella pneumoniae it was 5.96%; in the assay on Candida albicans, 0.06%; in the assay on Cryptococcus neoformans it was 37.64%.

`CC1CC(C)(C)NC2(CCCC2)N1` (stereo not drawn): the Inhibition in the assay with Staphylococcus aureus was 12.12%; in the assay on Acinetobacter baumannii, -5.32%; in the assay with Escherichia coli, 5.91%; in the assay on Klebsiella pneumoniae it was 11.32%; in the assay with Candida albicans, -0.15%; in the assay with Cryptococcus neoformans, -4.43%.

`Cc1nc2ccccc2c(N)c1-c1cc(C)c2c(C)nc3ccccc3c2n1`: the Inhibition was -4.42% in the assay on Staphylococcus aureus; 8.74% in the assay on Acinetobacter baumannii; -14.9% in the assay on Escherichia coli; 5.08% with Klebsiella pneumoniae; 2.89% in the assay on Candida albicans; 18.77% in the assay on Cryptococcus neoformans.

In the case of `O=Cc1c[nH]c2ncccc12`, the Inhibition was 3.78% in the assay on Staphylococcus aureus; -8.67% with Acinetobacter baumannii; 4.47% with Escherichia coli; 13.98% with Klebsiella pneumoniae; 4.83% with Candida albicans; -7.37% with Cryptococcus neoformans.

For the compound `O=C(c1ccccc1)C1N=NCC1c1ccc(Cl)cc1` (stereo not drawn), the Inhibition was 21.05% in the assay on Staphylococcus aureus; 1.64% in the assay with Acinetobacter baumannii; 18.84% in the assay with Escherichia coli; 8.27% in the assay with Klebsiella pneumoniae; 8.01% in the assay with Candida albicans; -11.46% in the assay with Cryptococcus neoformans.

For the compound `CC(C)c1ccc(-c2nc3ccccc3s2)cc1`, the Inhibition in the assay with Staphylococcus aureus was 16.1%; with Acinetobacter baumannii, 2.02%; in the assay on Escherichia coli, 4.01%; with Klebsiella pneumoniae, 12.27%; in the assay on Candida albicans it was 8.12%; in the assay with Cryptococcus neoformans, -7.1%.

For the compound `CC(=O)Nc1nc(C)c(CCC2OCCO2)c(O)n1`, the Inhibition was 4.85% with Staphylococcus aureus; 12.66% in the assay with Acinetobacter baumannii; -15.79% in the assay with Escherichia coli; 16.29% with Klebsiella pneumoniae; 5.32% with Candida albicans; 22% in the assay on Cryptococcus neoformans.
